DRD3 agonist – qHTS of D3 Dopamine Receptor Agonist: qHTS; D(3) dopamine receptor (Homo sapiens), P35462; D3R DiscoveRx beta-arrestin cells, luminescence, 90 min; max activation, %; actives 0.58% (n = 410,000); AID 652048, 2013; in the data active = max activation above about 30%; note: 0% is about no effect
Target sequence (P35462 whole entry, looked up): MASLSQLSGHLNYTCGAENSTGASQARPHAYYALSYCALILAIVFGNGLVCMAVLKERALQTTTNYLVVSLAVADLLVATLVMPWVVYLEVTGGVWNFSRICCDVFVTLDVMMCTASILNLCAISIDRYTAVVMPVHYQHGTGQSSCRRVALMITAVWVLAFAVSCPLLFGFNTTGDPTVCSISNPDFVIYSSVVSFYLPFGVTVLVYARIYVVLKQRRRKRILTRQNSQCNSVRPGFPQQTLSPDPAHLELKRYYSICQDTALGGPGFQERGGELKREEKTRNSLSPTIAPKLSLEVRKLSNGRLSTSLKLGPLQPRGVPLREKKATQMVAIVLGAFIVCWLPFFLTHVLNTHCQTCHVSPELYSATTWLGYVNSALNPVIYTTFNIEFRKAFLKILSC
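Agonist mode: compounds and dopamine controls were applied to plated cells for 90 min at 37 degrees C after an overnight attachment at 1500 cells/well. Luminescent read-out followed 30 - 60 minutes at room temperature with DiscoveRx detection reagent.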
D3 antag – qHTS of D3 Dopamine Receptor Antagonist: qHTS. D(3) dopamine receptor (Homo sapiens), P35462. D3R cells, DiscoveRx beta-arrestin luminescence, antagonist mode; stronger effect = lower value. max response, negative = inhibition, %. actives 2.5% (n = 360,000). AID 652054, 2013; in the data active = max response below about -50%; inconclusive = no clear call, values can overlap the other calls; note: % is set by controls: 0 for no effect and ±100 for the full control effect
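Cells expressing the human receptor were seeded at 1500 cells/well, incubated overnight at 37 degrees C in 5% CO2, then exposed to library compounds with dopamine controls for 90 minutes at 37 degrees C before luminescent detection.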
D1 potentiator – Potentiators of Human D1 Dopamine Receptor: qHTS. D(1A) dopamine receptor (Homo sapiens), P21728. actives 0.036% (n = 360,000). potentiation, % at 10 µM. HEK293 TREx D1 cells, calcium flux, dopamine EC20 potentiation; in the data active = potentiation above about 30%; note: 0% is about no effect
D1 ag – Allosteric Agonists of the Human D1 Dopamine Receptor: qHTS | D(1A) dopamine receptor (Homo sapiens), P21728 | HEK293 T-REx D1 cells, calcium flux, agonist mode | activation, % at 2 µM | actives 1% (n = 360,000); in the data active = activation above about 30%; note: 0% is about no effect
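Agonism was scored from calcium flux recorded over 180 s (1 read/s) after pintool compound addition, following a 10-cycle baseline. Cells were inducible force-coupled HEK293 TREx D1, plated overnight at 30 C and loaded with no-wash calcium dye.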
D1 antag – Antagonist of Human D 1 Dopamine Receptor: qHTS; HEK293 TREx D1 cells, calcium flux, dopamine EC80; stronger effect = lower value; AID 504652, 2011; D(1A) dopamine receptor (Homo sapiens), P21728; actives 3.2% (n = 360,000); activity change, negative = inhibition, % at 10 µM; in the data active = activity change below about -30%; note: % is set by controls: 0 for no effect and ±100 for the full control effect
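Calcium flux readout: force-coupled, inducible Hek293 Trex D1 line, cells induced overnight at 30 C with tetracycline, dye-loaded 30–90 min at RT. Antagonism scored against EC80 dopamine challenge given 180 s after compound.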
Active calls of the source: *; ? = inconclusive; . = no result given. Compounds with a hit are over-represented: about 6% of the library has one in this group of screens.

SMILES | DRD3 agonist | D3 antag | D1 potentiator | D1 ag | D1 antag
Cc1ccc(NS(=O)(=O)c2cc(C(=O)Nc3cccc(N(C)S(C)(=O)=O)c3)ccc2C)c(C)c1 | 43* | 59 | -4 | 4 | 16
Cn1cc(-c2nnnn2-c2cccc(C(F)(F)F)c2)c(C(F)(F)F)n1 | -3 | 9 | -11 | 26 | -37*
CC(C)(C)OC(=O)N1CCC(c2c(C(=O)NCCN3CCC(Cc4ccccc4)CC3)cnn2-c2ccc(F)cc2)CC1 | -16 | . | 2 | 40* | -10
CC(C)C[C@@H](CN)NC(=O)c1nc[nH]c1C(=O)N[C@@H](Cc1ccccc1)C(=O)CNC[C@H](C)NC(=O)c1nc[nH]c1C(=O)N[C@@H](CC(C)C)C(=O)O | 7 | 7 | . | . | .
CCOC(=O)N1CCN(C(=O)CSCc2nc(-c3ccccc3F)oc2C)CC1 | -1 | -14 | 5 | 7 | -44*
CC(=O)Nc1cccc(-c2ccnc3c2CC(C(=O)Nc2ccc(Cl)cc2)O3)c1 (configuration not stated) | 1 | -29 | . | . | .
O=C(COC(=O)c1ccccc1SCC(=O)NC1CCS(=O)(=O)C1)NC1CCS(=O)(=O)C1 (configuration not stated) | 5 | 0 | 6 | 4 | 2
Cc1ccccc1NC(=O)Nc1nc(CN)cs1 | -3 | 0 | . | . | .
COC(=O)[C@H]1[C@H]2C[C@@H]3c4[nH]c5ccccc5c4CCN3C[C@H]2C[C@@H](OC(=O)c2cc(OC)c(OC)c(OC)c2)[C@@H]1OC | -4 | . | . | . | .
O=C(COC(=O)CCc1c[nH]c2ccccc12)Nc1ccccc1 | 0 | ? | -8 | 2 | -9
CCOc1cc(CN2CCN(C(=O)c3ccco3)CC2)ccc1OC | 44* | ? | 4 | -2 | 14
CSc1ccc(C(=O)C2CCCN(C(=O)c3ccc4c(c3)OCO4)C2)cc1 (configuration not stated) | -4 | -6 | 3 | 1 | 1
COc1ccc(-c2cc3ccccc3n2CC(O)CN2CCC(C)CC2)cc1 (configuration not stated) | -14 | -111* | -5 | 14 | -12
CCCOc1ccc(OCCCCNC(C)CC)cc1 (configuration not stated) | 2 | -55* | 7 | 3 | -54*
O=c1c(-c2ccccc2)c(-c2ccccc2)oc2cc(O)cc(O)c12 | 10 | 2 | -1 | 40* | 53
Cc1ccc(C)c(N2CCN(C(=O)CCc3nc(-c4ccccc4Cl)no3)CC2)c1 | 50* | 105 | . | . | .
CC(=O)Nc1ccc(Nc2nc(C)nc3c2nnn3Cc2ccccc2Cl)cc1 | -20 | -74* | 4 | 5 | 0
CCCCN1C(=O)C2(NNc3ccccc3O2)c2ccccc21 (configuration not stated) | 2 | 8 | -2 | 74* | .
O=C(NC1CCCC1)c1ccc(CS(=O)(=O)c2ccc(Br)cc2)o1 | -3 | 4 | -4 | 1 | -30*
c1nc(SSc2ncnc3nc[nH]c23)c2[nH]cnc2n1 | 0 | -21 | . | . | .
Cc1cc(C)n(-c2nc3ccccc3nc2Nc2ccc(Cl)cc2Cl)n1 | 58* | . | 1 | 1 | -12
CC1CCN(Cc2c(C(=O)N3CCc4ccccc4C3)nc3ccc(Cl)cn23)CC1 | -19 | -89* | -14 | 3 | 11
O=C(Nc1ccc(Nc2ccccc2)cc1)c1c(Cl)cccc1Cl | 3 | -12 | . | . | .
Cc1ccc(NS(=O)(=O)c2ccc(C(=O)NCc3ccncc3)cc2)cc1 | 10 | 8 | 8 | 27 | 13
Cc1ccc(SCc2cn3c(C)csc3n2)cc1 | -24 | -53* | 0 | 3 | -8
SMILES | DRD3 agonist | D3 antag | D1 potentiator | D1 ag | D1 antag
COCCN1C(=O)c2ccccc2C1c1nnnn1Cc1ccccc1 (configuration not stated) | 3 | 2 | . | . | .
Clc1ccccc1OCc1nn[nH]n1 | 6 | -13 | 2 | 4 | 9
COc1ccccc1CN(C)CC(=O)Nc1cccc2ccccc12 | 7 | -1 | 9 | -3 | 7
CCOc1ccc(-c2oc3ccc(C)cc3c(=O)c2O)cc1 | 4 | . | -3 | 37* | -10
CCc1cccc(C)c1NC(=O)NC1COc2ccccc2C1 (configuration not stated) | -12 | . | 1 | 1 | -1
CC1CCN(C2CCN(S(=O)(=O)c3ccc(C(F)(F)F)cc3)CC2)CC1 | -9 | -11 | -1 | 5 | -3

Screening data (PubChem)
